Experimental data reported in PubChem BioAssay (Tox21).
Records with an inconclusive call do not appear. Entries that show only a call come without a potency. Calls of active or inactive are those of the source. Unless noted, the call rests on the fitted dose curve; in most records, active means well fitted curve in the direction sought with a large enough effect in the repeat runs; inconclusive means weak or mixed curves; inactive means no such curve, though single readings can be large; an effect the other way counts as inactive or inconclusive.

Experiments:
[1] = qHTS assay to identify small molecule agonists of the RXR signaling pathway - cell viability counter screen (AID 1159529); further: nearly all actives have a fitted effect of over 50% in size; further: potency means the concentration at half of the fitted maximal effect
In short: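 Luminescence from CellTiter-Glo (30 min, RT) measured viability in the same wells as the beta-lactamase reporter readout. Cells: GeneBLAzer RXR-alpha HEK 293T, 2% charcoal-stripped FBS. Compound exposure 16 hr, 37 C.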

[2] = molecular target: Luciferin 4-monooxygenase (Photinus pyralis) (UniProt P08659); experiment: qHTS assay to identify small molecule inhibitors of firefly luciferase (AID 1224835); further: nearly all actives have a fitted effect of over 25% in size; further: potency means the concentration at half of the fitted maximal effect
Sequence of Luciferin 4-monooxygenase (Photinus pyralis) (P08659 whole entry, looked up): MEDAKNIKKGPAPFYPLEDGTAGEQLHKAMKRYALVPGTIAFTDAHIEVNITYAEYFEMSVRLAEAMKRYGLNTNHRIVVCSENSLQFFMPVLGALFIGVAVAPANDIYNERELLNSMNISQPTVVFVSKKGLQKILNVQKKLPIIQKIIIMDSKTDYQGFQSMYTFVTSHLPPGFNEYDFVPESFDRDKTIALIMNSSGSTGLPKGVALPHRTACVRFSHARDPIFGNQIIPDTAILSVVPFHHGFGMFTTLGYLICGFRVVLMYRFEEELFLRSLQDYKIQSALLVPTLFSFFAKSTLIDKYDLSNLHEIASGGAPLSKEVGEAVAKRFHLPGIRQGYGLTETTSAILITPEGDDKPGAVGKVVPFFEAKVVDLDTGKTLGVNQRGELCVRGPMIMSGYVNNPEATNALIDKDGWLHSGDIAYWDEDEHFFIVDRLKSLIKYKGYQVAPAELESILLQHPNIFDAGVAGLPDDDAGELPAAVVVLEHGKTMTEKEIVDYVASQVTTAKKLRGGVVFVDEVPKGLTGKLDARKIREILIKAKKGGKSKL
In short: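 Quantitative HTS format; KM concentrations of both substrates. Purified P. pyralis FLuc activity quantified from luminescence images.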

[3] = qHTS assay to identify small molecule agonists of the constitutive androstane receptor (CAR) signaling pathway - cell viability counter screen (AID 1224836); further: nearly all actives have a fitted effect of over 45% in size; further: potency means the concentration at half of the fitted maximal effect
In short: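 Viability read-out: CellTiter-Fluor fluorescence after 23 h compound exposure at 37 C/5% CO2 in double-stable HepG2-CYP2B6-hCAR cells, with PK11195 present at 0.75 uM final; compounds tested in 15-point titration.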

[4] = qHTS assay to identify small molecule antagonists of the constitutive androstane receptor (CAR) signaling pathway - cell viability counter screen (AID 1224837); further: nearly all actives have a fitted effect of over 45% in size; further: potency means the concentration at half of the fitted maximal effect
In short: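 To flag cytotoxic false antagonists, HepG2 hCAR/CYP2B6-2.2kb cells were treated 23 hr with 15-concentration compound series and 50 nM CITCO at 37 C/5% CO2; CellTiter-Fluor fluorescence was the measured end point.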

[5] = molecular target: Nuclear receptor subfamily 1 group I member 3 (Homo sapiens) (UniProt Q14994); experiment: qHTS assay to identify small molecule antagonists of the constitutive androstane receptor (CAR) signaling pathway (AID 1224838);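 further: HepG2 cells stably expressing hCAR with CYP2B6 luciferase reporter stimulated by CITCO; nearly all actives have a fitted effect of over 40% in size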; further: potency means the concentration at half of the fitted maximal effect
Sequence of Nuclear receptor subfamily 1 group I member 3 (Homo sapiens) (Q14994 whole entry, looked up): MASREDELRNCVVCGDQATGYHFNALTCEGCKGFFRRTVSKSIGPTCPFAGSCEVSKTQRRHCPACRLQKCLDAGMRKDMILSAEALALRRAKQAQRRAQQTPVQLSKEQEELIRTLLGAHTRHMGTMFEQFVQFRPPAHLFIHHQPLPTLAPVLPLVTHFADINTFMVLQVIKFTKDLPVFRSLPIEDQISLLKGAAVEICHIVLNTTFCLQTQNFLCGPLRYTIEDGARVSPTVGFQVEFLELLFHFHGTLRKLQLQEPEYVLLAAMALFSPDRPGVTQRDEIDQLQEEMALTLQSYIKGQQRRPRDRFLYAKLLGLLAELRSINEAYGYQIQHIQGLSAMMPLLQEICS
In short: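 Human hepatoma HepG2 cells expressing hCAR and a CYP2B6 promoter (2.2 kb) luciferase construct; compound titration (15 points) with 50 nM CITCO final, 24 h at 37 C/5% CO2; luminescence via ONE-Glo after 30 min at room temperature.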

[6] = molecular target: Nuclear receptor subfamily 1 group I member 3 (Homo sapiens) (UniProt Q14994); experiment: qHTS assay to identify small molecule agonists of the constitutive androstane receptor (CAR) signaling pathway (AID 1224839); further: nearly all actives have a fitted effect of over 15% in size; further: potency means the concentration at half of the fitted maximal effect
In short: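 Luminescence read-out (ONE-Glo, 30 min, room temperature) from double-stable HepG2-CYP2B6-hCAR cells exposed 24 h to 15-point compound series in presence of 0.75 uM PK11195 final.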

[7] = qHTS assay to identify small molecule antagonists of the estrogen related receptor signaling pathway with the pleiotropic PPARgamma coactivator (PGC) from Tox21 10K library - cell viability counter screen (AID 1224840; active means well fitted cell-killing curve with a large enough effect in the repeat runs, not every such curve was filed as active; further: nearly all actives have a fitted effect of over 40% in size; further: potency means the concentration at half of the fitted maximal effect)
In short: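 Seeded PGC/ERR cells (2,000/well, 6 h, 37 C/5% CO2) get compound by pin tool; 17.5 h incubation at 37 C; CellTiter-Fluor added, 30 min, fluorescence measured.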

[8] = molecular target: Thyrotropin receptor (Homo sapiens) (UniProt P16473); experiment: qHTS assay to identify small molecule agonists of the thyroid stimulating hormone receptor (TSHR) signaling pathway (AID 1224843; calls by dose curve; further: nearly all actives have a fitted effect of over 45% in size; further: potency means the concentration at half of the fitted maximal effect)
Sequence of Thyrotropin receptor (Homo sapiens) (P16473 whole entry, looked up): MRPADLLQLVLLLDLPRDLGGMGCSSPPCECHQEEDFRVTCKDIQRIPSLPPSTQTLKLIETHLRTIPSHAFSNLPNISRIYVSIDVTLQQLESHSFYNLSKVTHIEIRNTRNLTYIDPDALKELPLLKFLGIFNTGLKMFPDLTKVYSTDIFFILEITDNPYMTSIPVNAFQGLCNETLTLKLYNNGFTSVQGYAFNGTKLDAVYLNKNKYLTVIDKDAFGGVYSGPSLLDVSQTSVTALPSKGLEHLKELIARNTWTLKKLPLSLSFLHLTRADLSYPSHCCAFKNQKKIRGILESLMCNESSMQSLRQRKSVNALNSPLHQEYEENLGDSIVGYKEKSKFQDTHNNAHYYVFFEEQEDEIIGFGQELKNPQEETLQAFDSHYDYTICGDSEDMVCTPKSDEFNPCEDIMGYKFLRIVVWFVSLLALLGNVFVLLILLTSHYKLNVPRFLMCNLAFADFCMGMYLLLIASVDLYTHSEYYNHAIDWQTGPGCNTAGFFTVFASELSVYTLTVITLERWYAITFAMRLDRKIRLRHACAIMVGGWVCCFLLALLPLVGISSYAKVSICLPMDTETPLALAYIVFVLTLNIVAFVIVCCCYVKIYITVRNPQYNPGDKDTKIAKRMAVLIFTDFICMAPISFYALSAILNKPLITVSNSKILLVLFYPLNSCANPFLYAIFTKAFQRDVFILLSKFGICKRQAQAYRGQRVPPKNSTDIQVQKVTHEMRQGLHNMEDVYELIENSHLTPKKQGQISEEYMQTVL
In short: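 Using 15 concentrations per compound in triplicate, cAMP production was monitored in TSHR-HEK293 cells after 30 min compound incubation at RT; HTRF reagents followed, with fluorescence intensity recorded after 1 h.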

[9] = qHTS assay to identify small molecule antagonists of the retinoid acid receptor (RAR) signaling pathway - cell viability counter screen (AID 1159551); further: nearly all actives have a fitted effect of over 35% in size
In short: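 Measured by luminescent ATP detection, viability reflects C3RL4 cells treated 6 h at 37 C with test chemicals in the presence of 1 uM (final) retinol.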

[10] = qHTS assay to identify small molecule antagonists of the retinoic acid receptor (RAR) signaling pathway (AID 1159552; further: nearly all actives have a fitted effect of over 50% in size; further: potency means the concentration at half of the fitted maximal effect)
In short: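 Luminescence from a RARE luciferase reporter in C3RL4 cells served as read-out. Cells received compounds together with 1 uM final retinol and incubated 6 hr at 37 C before detection reagent was added for 30 min at room temperature.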

[11] = qHTS assay to identify small molecule agonists of the retinoic acid receptor (RAR) signaling pathway (AID 1159553); further: potency means the concentration at half of the fitted maximal effect
In short: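 6 hr compound exposure (DMSO vehicle) of overnight-plated C3RL4 RARE-luc cells at 37 C; luminescence quantified after 30 min RT with luciferase reagent.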

[12] = qHTS assay to identify small molecule antagonists of the estrogen related receptor (ERR) signaling pathway - cell viability counter screen (AID 1224818); further: series mostly up to about 46 µM
In short: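 Compounds dissolved in DMSO were applied to ERR cells seeded at 2,000 per well 6 h earlier. Cell viability followed 17.5 h later via 30-min CellTiter-Fluor fluorescence.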

[13] = qHTS assay to identify small molecule antagonists of the estrogen related receptor signaling pathway with the pleiotropic PPARgamma coactivator (PGC) cell viability counter screen (AID 1224822; further: series mostly up to about 46 µM)
In short: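 Counter screen for cell viability: PGC/ERR cells, 6 h pre-incubation after plating, 17.5 h compound exposure at 37 C, fluorescence from CellTiter-Fluor after 30 min.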

[14] = qHTS assay to identify small molecule antagonists of the estrogen related receptor (ERR) signaling pathway from Tox21 library - cell viability counter screen (AID 1224834); further: nearly all actives have a fitted effect of over 30% in size; further: potency means the concentration at half of the fitted maximal effect
In short: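 Seeded ERR cells were rested 6 h at 37 C/5% CO2 before compounds, positive and negative controls or DMSO were added. Incubation continued for 17.5 h, and viability was then quantified by CellTiter-Fluor fluorescence.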

[15] = qHTS assay to identify small molecule antagonists of the estrogen related receptor signaling pathway with the pleiotropic PPARgamma coactivator (PGC) from Tox21 10K library (AID 1224841; call rule not given here; further: series mostly up to about 92 µM; actives are mostly falling curves and most rising ones were filed inactive; nearly all actives have a fitted effect of over 50% in size)
In short: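 Test chemicals dissolved in DMSO were applied to pre-incubated (6 h) PGC/ERR cells at 2,000 cells/well for an 18 h, 37 C treatment; reporter luminescence was then read using One-Glo.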

[16] = qHTS assay to identify small molecule agonists of the estrogen related receptor signaling pathway with the pleiotropic PPARgamma coactivator (PGC) from Tox21 10K library (AID 1224842); further: nearly all actives have a fitted effect of over 15% in size
In short: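 PGC/ERR reporter cells (NTP line) were seeded 2,000 per well, rested 6 h at 37 C/5% CO2, then pin-dosed with compounds in DMSO for 18 h at 37 C; luciferase read by One-Glo luminescence after 30 min at room temperature.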

CNS(=O)(=O)Cc1ccc2[nH]cc(CCN(C)C)c2c1
Potency [1]: inactive | Potency [2]: inactive | Potency [3]: inactive | Potency [4]: inactive | Potency [5]: inactive | Potency [6]: inactive | Potency [7]: inactive

S=C(S)NCCNC(=S)S
Potency [1]: inactive | Potency [2]: inactive | Potency [3]: inactive | Potency [4]: inactive | Potency [8]: inactive

CCOC(=O)C1=C(C)NC(C)=C(C(=O)OC)C1c1cccc([N+](=O)[O-])c1 (configuration not stated)
Potency [9]: inactive | Potency [10]: inactive | Potency [11]: inactive | outcome [12]: inactive | outcome [13]: inactive | Potency [2]: inactive | Potency [3]: inactive | Potency [4]: inactive | Potency [5]: inactive | Potency [6]: inactive | Potency [7]: inactive | Potency [8]: inactive

Cc1cc(C)c(S(=O)(=O)O)cc1N=Nc1cc(S(=O)(=O)O)c2ccccc2c1O
Potency [1]: inactive | Potency [2]: 1.42 µM (active) | Potency [3]: 61.1 µM (active) | Potency [4]: 61.1 µM (active) | Potency [5]: inactive | Potency [6]: inactive | Potency [7]: 34.4 µM (active) | Potency [8]: inactive

Cn1sccc1=O
Potency [1]: inactive | Potency [14]: inactive | Potency [3]: inactive | Potency [4]: inactive | Potency [5]: 24.3 µM (active) | Potency [6]: inactive | Potency [7]: inactive | Potency [15]: inactive | Potency [8]: inactive

CC[C@@H]1C[C@H](N(Cc2cc(C(F)(F)F)cc(C(F)(F)F)c2)C(C)=O)c2cc(C(F)(F)F)ccc2N1C(=O)OC(C)C
Potency [1]: inactive | Potency [11]: inactive | Potency [14]: inactive | Potency [2]: inactive | Potency [4]: inactive | Potency [5]: inactive | Potency [6]: inactive | Potency [7]: inactive

COCCO
Potency [9]: inactive | Potency [10]: inactive | Potency [11]: inactive | Potency [2]: inactive | Potency [3]: inactive | Potency [4]: inactive | Potency [5]: inactive | Potency [6]: inactive | Potency [7]: inactive

Oc1ccc(C(O)CNCCCCCCNCC(O)c2ccc(O)c(O)c2)cc1O (configuration not stated)
Potency [1]: inactive | Potency [14]: inactive | Potency [2]: inactive | Potency [3]: inactive | Potency [4]: inactive | Potency [7]: inactive | Potency [8]: 6.68 µM (active)

CCOC(=S)SSC(=S)OCC
Potency [1]: inactive | Potency [14]: inactive | Potency [3]: inactive | Potency [5]: inactive | Potency [6]: inactive | Potency [7]: inactive | Potency [8]: inactive

FC(F)(F)C(F)(F)C(F)(F)C(F)(F)C(F)(F)C(F)(F)CCI
Potency [1]: inactive | Potency [10]: inactive | Potency [11]: inactive | Potency [3]: inactive | Potency [4]: inactive | Potency [5]: inactive | Potency [6]: inactive | Potency [7]: inactive | Potency [8]: inactive

Cc1cc(O)ccc1N
Potency [1]: 34.9 µM (active) | Potency [10]: inactive | Potency [14]: 15.4 µM (active) | Potency [5]: 3.08 µM (active) | Potency [6]: inactive | Potency [15]: inactive | Potency [8]: inactive

N#CCc1cccc(C(F)(F)F)c1
Potency [9]: inactive | Potency [10]: inactive | Potency [11]: inactive | Potency [14]: inactive | Potency [2]: inactive | Potency [3]: inactive | Potency [4]: inactive | Potency [8]: inactive

Cc1ccc(C(C)c2ccc(C)c(C)c2)cc1C
Potency [9]: inactive | Potency [10]: inactive | Potency [11]: inactive | Potency [14]: inactive | Potency [2]: inactive | Potency [3]: inactive | Potency [4]: inactive | Potency [5]: inactive | Potency [6]: inactive | Potency [7]: inactive

N#CCCNCCC#N
Potency [1]: inactive | Potency [14]: inactive | Potency [2]: inactive | Potency [3]: inactive | Potency [5]: inactive | Potency [6]: inactive | Potency [8]: inactive

C=CC(=O)OCC(C)OCC(C)OCC(C)OC(=O)C=C (configuration not stated)
Potency [1]: inactive | Potency [10]: 61.1 µM (active) | Potency [14]: 61.1 µM (active) | Potency [2]: inactive | Potency [3]: inactive | Potency [5]: inactive | Potency [6]: inactive

Cc1ccc(O)c([C@H](CCN(C(C)C)C(C)C)c2ccccc2)c1
Potency [9]: inactive | Potency [10]: inactive | Potency [11]: inactive | Potency [14]: inactive | Potency [2]: inactive | Potency [3]: inactive | Potency [4]: inactive | Potency [5]: inactive | Potency [6]: inactive | Potency [8]: inactive

N#Cc1cc2ccccc2c2ccccc12
Potency [9]: inactive | Potency [10]: inactive | Potency [11]: inactive | Potency [14]: inactive | Potency [3]: inactive | Potency [4]: inactive | Potency [5]: inactive | Potency [6]: 27.4 µM (active) | Potency [7]: inactive

CC(C)(C)c1ccc(OCC2CO2)cc1 (configuration not stated)
Potency [9]: inactive | Potency [10]: inactive | Potency [11]: 12.4 µM (active) | Potency [14]: inactive | Potency [2]: 32.4 µM (active) | Potency [3]: inactive | Potency [4]: inactive | Potency [7]: inactive | Potency [15]: inactive | Potency [8]: inactive

CCCCCc1ccc(N)cc1
Potency [9]: inactive | Potency [10]: inactive | Potency [11]: inactive | Potency [14]: inactive | Potency [3]: inactive | Potency [5]: inactive | Potency [6]: inactive | Potency [7]: inactive | Potency [8]: inactive

N=C(N=C(N)N)N1CCOCC1
Potency [9]: inactive | Potency [10]: inactive | Potency [11]: inactive | Potency [14]: inactive | Potency [2]: inactive | Potency [3]: inactive | Potency [5]: inactive | Potency [6]: inactive | Potency [7]: inactive | Potency [15]: inactive | Potency [16]: inactive | Potency [8]: inactive

COc1cc(C(C)(C)C)c(O)c(C(C)(C)C)c1
Potency [1]: inactive | Potency [14]: inactive | Potency [2]: inactive | Potency [3]: inactive | Potency [4]: inactive | Potency [7]: inactive | Potency [15]: inactive | Potency [16]: inactive

CC(C)(C)c1cc(O)c(C(C)(C)C)cc1O
Potency [1]: inactive | Potency [14]: 48.6 µM (active) | Potency [2]: inactive | Potency [16]: inactive | Potency [8]: inactive

CC(Cc1cccc(C(F)(F)F)c1)NCCOC(=O)c1ccccc1 (configuration not stated)
Potency [9]: inactive | Potency [10]: inactive | Potency [11]: inactive | Potency [14]: inactive | Potency [2]: inactive | Potency [3]: inactive | Potency [4]: inactive | Potency [5]: inactive | Potency [6]: inactive | Potency [8]: inactive

O=C(O)Cn1c(C(=O)Nc2nc(-c3ccccc3Cl)cs2)cc2ccccc21
Potency [9]: inactive | Potency [10]: inactive | Potency [11]: inactive | Potency [14]: inactive | Potency [2]: 13.8 µM (active) | Potency [3]: inactive | Potency [4]: inactive | Potency [7]: inactive | Potency [15]: inactive | Potency [8]: inactive

c1ccc(-c2nc[nH]c2-c2ccccc2)cc1
Potency [1]: inactive | Potency [14]: inactive | Potency [2]: inactive | Potency [3]: inactive | Potency [4]: inactive | Potency [5]: inactive | Potency [6]: inactive | Potency [7]: inactive | Potency [8]: inactive
